The record followed here is ChEMBL document CHEMBL1961873, “Compounds: GSK PKIS; Assays: Nanosyn kinase panel” (2012).

Each structure is given as a SMILES string.

The term inhibition denotes the change of the read-out against control, counted positive when it falls.

For test [1], the target named is Calcium/calmodulin-dependent protein kinase type II subunit alpha (Homo sapiens) (UniProt Q9UQM7). To be noted: at 1 µM.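 Further: reported value is a mean percent inhibition of CAMK2A.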
The target of test [2] is Calcium/calmodulin-dependent protein kinase type II subunit delta (Homo sapiens) (UniProt Q13557). To be noted: at 0.1 µM.
For test [3] the target is unchanged. The conditions noted are these: at 1 µM.
In test [4] the target is T1, Calcium/calmodulin-dependent protein kinase type IV (Homo sapiens) (UniProt Q16566).
T1 sequence (whole entry): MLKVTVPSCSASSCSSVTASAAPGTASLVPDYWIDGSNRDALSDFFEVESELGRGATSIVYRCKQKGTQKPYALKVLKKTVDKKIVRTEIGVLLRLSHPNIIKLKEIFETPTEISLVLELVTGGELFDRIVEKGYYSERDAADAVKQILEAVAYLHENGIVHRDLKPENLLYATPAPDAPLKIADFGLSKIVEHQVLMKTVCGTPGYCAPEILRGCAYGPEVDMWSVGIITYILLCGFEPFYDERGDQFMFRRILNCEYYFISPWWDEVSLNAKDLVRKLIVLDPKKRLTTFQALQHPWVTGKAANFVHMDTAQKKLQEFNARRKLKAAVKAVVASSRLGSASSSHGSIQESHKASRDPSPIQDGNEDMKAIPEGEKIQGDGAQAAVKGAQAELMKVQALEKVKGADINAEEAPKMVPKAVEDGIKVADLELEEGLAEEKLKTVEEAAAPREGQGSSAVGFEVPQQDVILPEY
The conditions noted are these: at 0.1 µM.

In test [5] the target is T1, Calcium/calmodulin-dependent protein kinase type IV (Homo sapiens). To be noted: at 1 µM.
Test [6] deals with T2, Serine/threonine-protein kinase Chk1 (Homo sapiens) (UniProt O14757).
T2 sequence (whole entry): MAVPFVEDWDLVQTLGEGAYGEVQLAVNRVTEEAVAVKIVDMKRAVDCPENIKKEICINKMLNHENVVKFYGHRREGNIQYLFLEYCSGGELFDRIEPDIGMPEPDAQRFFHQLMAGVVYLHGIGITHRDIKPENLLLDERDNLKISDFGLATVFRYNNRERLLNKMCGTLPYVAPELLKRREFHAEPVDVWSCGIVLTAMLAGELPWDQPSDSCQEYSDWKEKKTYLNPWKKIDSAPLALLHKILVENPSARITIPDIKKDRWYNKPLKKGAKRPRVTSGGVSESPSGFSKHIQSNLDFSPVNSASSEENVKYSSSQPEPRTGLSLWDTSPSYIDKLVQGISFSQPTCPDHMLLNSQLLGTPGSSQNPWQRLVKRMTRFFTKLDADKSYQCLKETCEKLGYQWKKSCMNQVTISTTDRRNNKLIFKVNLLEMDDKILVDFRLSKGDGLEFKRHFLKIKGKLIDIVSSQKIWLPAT
To be noted: at 0.1 µM.

For test [7], the target named is T2, Serine/threonine-protein kinase Chk1 (Homo sapiens). The conditions noted are these: at 1 µM.
Test [8] addresses Serine/threonine-protein kinase Chk2 (Homo sapiens) (UniProt O96017). To be noted: at 0.1 µM.
Test [9] has the same target. The conditions noted are these: at 1 µM.
Test [10] addresses Death-associated protein kinase 1 (Homo sapiens) (UniProt P53355). The conditions noted are these: at 0.1 µM.
The target is the same in test [11]. The conditions noted are these: at 1 µM.
Test [12] deals with T3, Serine/threonine-protein kinase DCLK2 (Homo sapiens) (UniProt Q8N568).
T3 sequence (whole entry): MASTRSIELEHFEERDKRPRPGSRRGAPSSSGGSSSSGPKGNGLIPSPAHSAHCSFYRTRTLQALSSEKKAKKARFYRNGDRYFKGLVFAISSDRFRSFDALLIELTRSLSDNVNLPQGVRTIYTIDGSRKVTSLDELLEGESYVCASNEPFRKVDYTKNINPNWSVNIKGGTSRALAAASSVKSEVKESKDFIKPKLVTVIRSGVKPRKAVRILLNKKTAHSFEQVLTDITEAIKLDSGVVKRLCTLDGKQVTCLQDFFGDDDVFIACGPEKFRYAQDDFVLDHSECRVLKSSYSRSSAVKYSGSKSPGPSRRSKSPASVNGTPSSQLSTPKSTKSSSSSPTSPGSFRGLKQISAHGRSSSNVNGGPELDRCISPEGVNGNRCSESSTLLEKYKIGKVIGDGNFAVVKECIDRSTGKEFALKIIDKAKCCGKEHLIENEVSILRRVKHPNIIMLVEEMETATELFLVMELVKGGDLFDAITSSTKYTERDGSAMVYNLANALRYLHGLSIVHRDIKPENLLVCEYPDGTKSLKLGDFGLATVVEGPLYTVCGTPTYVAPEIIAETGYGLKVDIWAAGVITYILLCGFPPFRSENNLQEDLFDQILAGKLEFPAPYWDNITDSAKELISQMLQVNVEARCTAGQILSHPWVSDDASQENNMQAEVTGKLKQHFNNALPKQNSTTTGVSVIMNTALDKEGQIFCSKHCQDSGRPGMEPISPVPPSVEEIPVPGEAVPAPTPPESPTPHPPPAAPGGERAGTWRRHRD
To be noted: at 0.1 µM.

The target in test [13] is T3, Serine/threonine-protein kinase DCLK2 (Homo sapiens). To be noted: at 1 µM.
Test [14] has as its target MAP kinase-activated protein kinase 2 (Homo sapiens) (UniProt P49137). To be noted: at 0.1 µM.
The target is the same in test [15]. The conditions noted are these: at 1 µM.
Test [16] concerns the target MAP kinase-activated protein kinase 3 (Homo sapiens) (UniProt Q16644). To be noted: at 0.1 µM.
Test [17] shares this target. The conditions noted are these: at 1 µM.
Test [18] concerns the target Serine/threonine-protein kinase MARK1 (Homo sapiens) (UniProt Q9P0L2). To be noted: at 0.1 µM.
For test [19] the target is unchanged. To be noted: at 1 µM.
The target in test [20] is MAP/microtubule affinity-regulating kinase 3 (Homo sapiens) (UniProt P27448). The conditions noted are these: at 0.1 µM.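 Further: mean percent inhibition of MARK3 kinase activity, measured within the GSK PKIS screening panel.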
Sequence of MAP/microtubule affinity-regulating kinase 3 (Homo sapiens) (P27448 whole entry, looked up): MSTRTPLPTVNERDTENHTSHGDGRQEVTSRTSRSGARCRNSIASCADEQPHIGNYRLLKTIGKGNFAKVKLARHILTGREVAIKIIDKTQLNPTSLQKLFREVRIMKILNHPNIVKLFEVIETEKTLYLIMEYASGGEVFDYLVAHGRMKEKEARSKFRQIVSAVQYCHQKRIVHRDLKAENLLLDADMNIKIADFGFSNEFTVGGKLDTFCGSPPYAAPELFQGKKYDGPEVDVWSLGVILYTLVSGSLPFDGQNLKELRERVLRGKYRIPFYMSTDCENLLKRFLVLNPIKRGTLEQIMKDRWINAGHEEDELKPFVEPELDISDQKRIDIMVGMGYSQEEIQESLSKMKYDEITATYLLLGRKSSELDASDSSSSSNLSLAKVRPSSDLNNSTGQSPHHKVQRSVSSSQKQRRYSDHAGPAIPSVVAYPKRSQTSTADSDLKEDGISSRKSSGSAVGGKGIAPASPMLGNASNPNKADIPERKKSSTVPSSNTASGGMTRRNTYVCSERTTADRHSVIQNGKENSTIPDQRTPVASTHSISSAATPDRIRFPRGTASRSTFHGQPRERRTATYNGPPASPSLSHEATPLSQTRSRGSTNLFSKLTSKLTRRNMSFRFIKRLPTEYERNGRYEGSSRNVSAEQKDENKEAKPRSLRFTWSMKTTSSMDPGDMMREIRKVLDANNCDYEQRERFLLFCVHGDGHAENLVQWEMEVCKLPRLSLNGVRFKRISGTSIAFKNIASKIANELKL

Sequence of MAP kinase-activated protein kinase 3 (Homo sapiens) (Q16644 whole entry, looked up): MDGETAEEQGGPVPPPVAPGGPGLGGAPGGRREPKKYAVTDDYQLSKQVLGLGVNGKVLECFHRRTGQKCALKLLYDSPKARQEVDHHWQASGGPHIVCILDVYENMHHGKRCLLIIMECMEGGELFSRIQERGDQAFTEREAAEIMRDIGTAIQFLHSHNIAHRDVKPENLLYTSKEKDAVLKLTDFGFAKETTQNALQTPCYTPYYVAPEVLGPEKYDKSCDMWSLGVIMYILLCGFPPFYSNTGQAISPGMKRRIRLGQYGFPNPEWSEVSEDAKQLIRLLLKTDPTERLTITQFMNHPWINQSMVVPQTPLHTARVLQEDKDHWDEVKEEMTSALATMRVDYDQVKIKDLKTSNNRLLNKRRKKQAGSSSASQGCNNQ
Sequence of Death-associated protein kinase 1 (Homo sapiens) (P53355 whole entry, looked up): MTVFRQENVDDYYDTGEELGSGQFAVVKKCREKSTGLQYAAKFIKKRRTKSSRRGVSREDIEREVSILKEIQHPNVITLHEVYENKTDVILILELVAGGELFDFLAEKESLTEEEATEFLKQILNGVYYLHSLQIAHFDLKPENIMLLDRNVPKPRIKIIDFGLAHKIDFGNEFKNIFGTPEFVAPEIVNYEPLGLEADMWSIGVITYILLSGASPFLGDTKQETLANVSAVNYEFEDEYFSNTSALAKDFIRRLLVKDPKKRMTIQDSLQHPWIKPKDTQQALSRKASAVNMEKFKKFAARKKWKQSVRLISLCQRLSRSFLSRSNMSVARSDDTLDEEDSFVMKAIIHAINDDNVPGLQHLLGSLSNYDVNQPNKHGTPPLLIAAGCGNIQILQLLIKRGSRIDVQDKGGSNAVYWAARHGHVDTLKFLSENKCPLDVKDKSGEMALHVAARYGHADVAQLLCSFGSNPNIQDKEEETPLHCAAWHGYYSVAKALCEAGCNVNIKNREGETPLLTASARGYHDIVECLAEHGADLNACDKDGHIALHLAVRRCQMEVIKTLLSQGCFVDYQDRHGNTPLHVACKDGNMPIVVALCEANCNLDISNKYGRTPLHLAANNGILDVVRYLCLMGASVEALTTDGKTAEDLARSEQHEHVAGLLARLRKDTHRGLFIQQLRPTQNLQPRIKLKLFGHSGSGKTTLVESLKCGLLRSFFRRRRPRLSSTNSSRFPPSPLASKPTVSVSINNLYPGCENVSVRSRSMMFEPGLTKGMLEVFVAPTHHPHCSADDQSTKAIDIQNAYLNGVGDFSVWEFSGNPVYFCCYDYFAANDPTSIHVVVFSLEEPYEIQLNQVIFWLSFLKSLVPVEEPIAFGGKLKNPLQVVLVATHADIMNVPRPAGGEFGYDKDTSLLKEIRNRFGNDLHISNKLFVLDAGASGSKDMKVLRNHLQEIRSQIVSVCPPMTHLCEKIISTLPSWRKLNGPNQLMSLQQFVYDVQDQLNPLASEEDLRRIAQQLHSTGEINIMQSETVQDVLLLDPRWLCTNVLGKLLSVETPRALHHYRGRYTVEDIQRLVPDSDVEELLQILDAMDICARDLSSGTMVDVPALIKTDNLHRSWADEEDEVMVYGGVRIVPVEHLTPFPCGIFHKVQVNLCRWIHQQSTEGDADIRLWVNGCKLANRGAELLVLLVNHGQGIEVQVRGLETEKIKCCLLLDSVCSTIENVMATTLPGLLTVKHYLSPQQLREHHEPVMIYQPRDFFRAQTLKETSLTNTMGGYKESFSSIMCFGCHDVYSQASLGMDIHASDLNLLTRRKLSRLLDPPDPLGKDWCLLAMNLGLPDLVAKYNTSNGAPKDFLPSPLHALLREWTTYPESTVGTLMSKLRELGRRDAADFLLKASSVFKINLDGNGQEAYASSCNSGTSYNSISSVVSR
Sequence of Calcium/calmodulin-dependent protein kinase type II subunit delta (Homo sapiens) (Q13557 whole entry): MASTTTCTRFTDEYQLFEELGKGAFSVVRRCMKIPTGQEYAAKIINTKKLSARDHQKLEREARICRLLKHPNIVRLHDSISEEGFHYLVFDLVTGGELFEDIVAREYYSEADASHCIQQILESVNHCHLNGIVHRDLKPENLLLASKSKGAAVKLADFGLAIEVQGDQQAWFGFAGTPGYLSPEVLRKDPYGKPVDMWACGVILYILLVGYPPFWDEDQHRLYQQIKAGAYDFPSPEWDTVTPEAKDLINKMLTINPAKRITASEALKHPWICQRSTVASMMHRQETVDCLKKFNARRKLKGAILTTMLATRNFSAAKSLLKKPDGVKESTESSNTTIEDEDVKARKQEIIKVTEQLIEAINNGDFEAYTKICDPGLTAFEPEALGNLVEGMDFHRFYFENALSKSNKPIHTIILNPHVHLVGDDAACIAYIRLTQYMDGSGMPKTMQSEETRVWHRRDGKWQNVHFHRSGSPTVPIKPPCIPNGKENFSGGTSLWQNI
Sequence of Serine/threonine-protein kinase Chk2 (Homo sapiens) (O96017 whole entry): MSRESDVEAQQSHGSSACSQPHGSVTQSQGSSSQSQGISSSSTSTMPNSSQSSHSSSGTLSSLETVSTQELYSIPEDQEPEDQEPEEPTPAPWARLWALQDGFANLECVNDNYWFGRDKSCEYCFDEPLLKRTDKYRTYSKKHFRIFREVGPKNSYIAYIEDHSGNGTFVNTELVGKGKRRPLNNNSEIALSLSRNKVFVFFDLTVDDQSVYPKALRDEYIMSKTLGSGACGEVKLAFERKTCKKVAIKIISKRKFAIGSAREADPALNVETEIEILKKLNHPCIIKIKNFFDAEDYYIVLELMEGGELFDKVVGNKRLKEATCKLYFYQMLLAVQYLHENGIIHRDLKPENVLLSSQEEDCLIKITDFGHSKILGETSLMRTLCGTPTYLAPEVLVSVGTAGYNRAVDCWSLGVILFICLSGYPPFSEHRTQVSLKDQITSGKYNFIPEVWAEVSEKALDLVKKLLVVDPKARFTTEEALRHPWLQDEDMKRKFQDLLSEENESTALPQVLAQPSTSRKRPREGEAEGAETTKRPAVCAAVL
Sequence of Calcium/calmodulin-dependent protein kinase type II subunit alpha (Homo sapiens) (Q9UQM7 whole entry): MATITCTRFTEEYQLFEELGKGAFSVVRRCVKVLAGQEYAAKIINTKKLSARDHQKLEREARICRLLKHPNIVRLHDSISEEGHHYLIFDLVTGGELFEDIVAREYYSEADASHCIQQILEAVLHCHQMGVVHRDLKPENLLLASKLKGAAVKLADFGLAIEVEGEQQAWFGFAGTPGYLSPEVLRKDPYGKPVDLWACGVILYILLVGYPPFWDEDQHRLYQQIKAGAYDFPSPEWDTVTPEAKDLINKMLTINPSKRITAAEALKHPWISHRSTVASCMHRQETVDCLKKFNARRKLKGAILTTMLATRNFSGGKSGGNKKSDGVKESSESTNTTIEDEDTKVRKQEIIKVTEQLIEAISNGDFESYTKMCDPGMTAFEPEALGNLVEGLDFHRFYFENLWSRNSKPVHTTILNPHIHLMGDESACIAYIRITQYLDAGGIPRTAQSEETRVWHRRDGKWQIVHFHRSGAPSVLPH
Sequence of Serine/threonine-protein kinase MARK1 (Homo sapiens) (Q9P0L2 whole entry, looked up): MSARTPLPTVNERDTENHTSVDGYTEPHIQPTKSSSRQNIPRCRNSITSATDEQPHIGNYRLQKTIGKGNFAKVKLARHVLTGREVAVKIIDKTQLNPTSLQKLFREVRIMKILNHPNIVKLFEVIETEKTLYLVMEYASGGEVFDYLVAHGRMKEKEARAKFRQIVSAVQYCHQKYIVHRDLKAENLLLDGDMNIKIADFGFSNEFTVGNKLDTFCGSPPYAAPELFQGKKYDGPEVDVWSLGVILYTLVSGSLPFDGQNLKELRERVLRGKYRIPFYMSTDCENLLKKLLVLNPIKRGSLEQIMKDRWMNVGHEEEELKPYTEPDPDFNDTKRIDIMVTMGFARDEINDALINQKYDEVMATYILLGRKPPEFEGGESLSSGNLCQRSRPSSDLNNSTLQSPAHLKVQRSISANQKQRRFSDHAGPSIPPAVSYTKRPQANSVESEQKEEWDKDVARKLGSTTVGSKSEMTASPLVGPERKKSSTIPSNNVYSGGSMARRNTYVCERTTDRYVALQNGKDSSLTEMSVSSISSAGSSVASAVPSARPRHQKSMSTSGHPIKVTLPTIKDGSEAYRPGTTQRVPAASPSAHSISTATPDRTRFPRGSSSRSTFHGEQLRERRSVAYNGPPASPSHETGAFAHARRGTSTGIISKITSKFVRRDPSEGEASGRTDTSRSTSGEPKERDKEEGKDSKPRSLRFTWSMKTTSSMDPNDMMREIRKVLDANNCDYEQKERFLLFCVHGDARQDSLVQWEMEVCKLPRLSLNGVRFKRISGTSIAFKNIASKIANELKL

Regarding `CCNC(=O)O[C@H]1CN[C@H](C#Cc2cc3ncnc(Nc4ccc(OCc5cccc(F)c5)c(Cl)c4)c3s2)C1`, the inhibition was found to be 3.02% in test [1]; 3.6% in [2]; 4.34% in test [3]; 2.5% in [4]; 2.5% in test [5]; 3.99% in test [6]. The inhibition stood at 2.84% in test [7]; 2.23% in test [8]; 2.55% in test [9]; 3.17% in test [10]; 3.45% in test [11]; 1.18% in [12]. Also, the inhibition is 2.85% in test [13]; 1.55% in test [14]; 1.53% in test [15]; 2.87% in [16]; 2.32% in test [17]; 1.89% in test [18]. In addition, the values for the inhibition in test [19] and in test [20] were 2.65% and 2.76%, respectively.

`CCN(CC)S(=O)(=O)c1ccc(OC)c(Nc2ncc(-c3ccccc3)o2)c1`: the inhibition in test [1] is 6.08%; in test [2], 2.08%; in test [3], 8.27%; in test [4] it was -0.4%; in [5] it was -1.66%; in [6] it was 1.49%. Moreover, the inhibition in test [7] is 2.79%; in test [8] it was -0.98%; in test [9] it was 2.66%; in test [10], 4%; in test [11] it was 4.29%; in [12] it was 2.03%. The inhibition in test [13] is 3.38%; in test [14], 2.65%; in test [15] it was 1.48%; in test [16], 1.95%; in [17], -0.47%; in test [18] it was 1.44%. The values for the inhibition in [19] and in test [20] were 2.58% and -0.45%, respectively.

On to `Fc1ccc(-c2cc(-c3c[nH]nc3-c3ccccn3)ccn2)cc1`, for which the inhibition is 2.33% in test [1]; 2.86% in test [2]; 4.06% in test [3]; -2.35% in test [4]; -4.94% in [5]; 1.21% in [6]. For the same molecule, the inhibition in test [7] was -0.75%; in [8] it was 4.88%; in [9], 5.9%; in test [10], 0.73%; in [11], 3.05%; in [12] it was 1.09%. In addition, the inhibition was -1.86% in test [13]; 2.53% in test [14]; 2.72% in test [15]; 7.67% in test [16]; 18.4% in test [17]; 4.11% in test [18]. For the same molecule, the inhibition came to 3.39% in test [19] and 2.52% in test [20].

As to `CN1CCC(n2cnc(-c3ccc(F)cc3)c2-c2ccnc(N)n2)CC1`, the inhibition in test [1] was 2.5%; in [2] it was -0.04%; in test [3], 4.76%; in test [4] it was -0.06%; in [5], 0.61%; in [6], 0.82%. Besides, the inhibition in [7] is -1.42%; in test [8], 1.28%; in [9], 9.16%; in test [10] it was 2.13%; in test [11], 2.09%; in test [12] it was 0.59%. In addition, the inhibition came out at 1.94% in [13]; 0.99% in test [14]; 0.33% in [15]; 17.1% in [16]; 33.5% in [17]; 1.8% in test [18]. In addition, the inhibition in test [19] amounted to 6.88%; in test [20], 0.93%.

For the molecule `CC1=C(C(=O)Nc2cc(Cl)c3[nH]ncc3c2)C(c2ccc(C(F)(F)F)cc2)CC(=O)N1` (stereo not given), the inhibition in [1] was 1.21%; in test [2] it was 1.82%; in test [3], 4.42%; in test [4] it was -0.37%; in [5], 0.15%; in test [6], 8.32%. Further, the inhibition was determined as 11.4% in test [7]; 6.46% in [8]; 7.48% in test [9]; 9.05% in [10]; 10% in test [11]; 3.55% in [12]. The inhibition turned out to be 2.36% in test [13]; 4.51% in [14]; 4.3% in [15]; 9.27% in [16]; 9.12% in [17]; 3.77% in test [18]. The inhibition was determined as 6.87% in [19] and 3.36% in test [20].

Turning to `NC(=O)c1sc(-n2cnc3ccc(C(F)(F)F)cc32)cc1OCc1ccccc1Br`, the inhibition in [1] was 3.63%; in [2], 2.57%; in test [3], 7.23%; in test [4], 1.31%; in test [5] it was 2.02%; in test [6] it was -3.21%. Also, the inhibition in test [7] was -0.7%; in test [8], 2.54%; in test [9] it was 3.23%; in test [10] it was -0.43%; in test [11], -0.59%; in [12] it was 0.84%. Moreover, the inhibition was -0.41% in [13]; 1.86% in [14]; 0.94% in test [15]; 4.27% in [16]; 4.34% in test [17]; 2.69% in [18]. For the same molecule, the inhibition in test [19] came to 4.02%; in test [20], 0.94%.
